# In the supplement of paper PMC8728848:
# Many of the other results were omitted from the sample, so the strongest signals are more common in it than they were.
# How the values were obtained:
# Experiment in all cases: glycan array binding signal (z-score within array); higher = stronger binding
# Conditions in all cases: glycan notation: IUPAC condensed, linker removed
# [1] = molecular target: Fuc(a1-2)Gal(b1-3)[Fuc(a1-4)]GlcNAc(b1-2)Man(a1-3)[Fuc(a1-2)Gal(b1-3)[Fuc(a1-4)]GlcNAc(b1-2)Man(a1-3)]Man(b1-4)GlcNAc(b1-4)GlcNAc
# Summary of the method: (§1)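 Columns mapping to the same glycan were averaged after glycan names were converted to IUPAC-condensed notation. The data come from 3228 arrays in the Consortium for Functional Glycomics database, limited to those with an available protein sequence. Binding is reported as a within-array Z-score averaged across arrays of one protein sequence and across linkers.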
# [2] = molecular target: Fuc(a1-2)Gal(b1-4)Fuc(a1-3)]GlcNAc(b1-2)Man(a1-3)[Fuc(a1-2)Gal(b1-4)[Fuc(a1-3)]GlcNAc(b1-2)Man(a1-6)]Man(b1-4)GlcNAc(b1-4)GlcNAc
# Summary of the method: as §1
# [3] = molecular target: Fuc(a1-2)Gal(b1-4)GlcNAc(b1-2)Man(a1-3)[Fuc(a1-2)Gal(b1-4)GlcNAc(b1-2)Man(a1-6)]Man(b1-4)GlcNAc(b1-4)[Fuc(a1-6)]GlcNAc
# Summary of the method: as §1
# [4] = molecular target: Fuc(a1-2)Gal(b1-4)[Fuc(a1-3)]GlcNAc
# Summary of the method: as §1
# [5] = molecular target: Fuc(a1-2)Gal(b1-4)[Fuc(a1-3)]GlcNAc(b1-2)Man(a1-3)[Fuc(a1-2)Gal(b1-4)[Fuc(a1-3)]GlcNAc(b1-2)Man(a1-6)]Man(b1-4)GlcNAc(b1-4)GlcNAc
# Summary of the method: as §1
# [6] = molecular target: Fuc(a1-2)[GalNAc(a1-3)]Gal(b1-3)GalNAc(a1-3)[Fuc(a1-2)]Gal(b1-4)GlcNAc
# Summary of the method: as §1
# [7] = molecular target: Fuc(a1-2)[GalNAc(a1-3)]Gal(b1-3)GalNAc(b1-3)Gal(a1-4)Gal(b1-4)Glc
# Summary of the method: as §1
# [8] = molecular target: Fuc(a1-2)[GalNAc(a1-3)]Gal(b1-4)GlcNAc(b1-3)Gal(b1-4)GlcNAc
# Summary of the method: as §1
# [9] = molecular target: Fuc(a1-2)[GalNAc(a1-3)]Gal(b1-4)GlcNAc(b1-3)Gal(b1-4)GlcNAc(b1-3)Gal(b1-4)GlcNAc
# Summary of the method: as §1
# [10] = molecular target: Fuc(a1-2)[GalNAc(a1-3)]Gal(b1-4)GlcNAc(b1-6)GalNAc
# Summary of the method: as §1
# [11] = molecular target: Fuc(a1-2)[GalNAc(a1-4)]Gal(b1-4)GlcNAc
# Summary of the method: as §1
# [12] = molecular target: Fuc(a1-3)[Gal(b1-4)]GlcNAc(b1-4)Gal(b1-4)[Fuc(a1-3)]GlcNAc(b1-4)Gal(b1-4)[Fuc(a1-3)]GlcNAc
# Summary of the method: as §1
# [13] = molecular target: Fuc(a1-3)[Gal(b1-4)]GlcNAc(b1-6)[Gal(b1-3)GlcNAc(b1-3)]Gal(b1-4)Glc
# Summary of the method: as §1
# Gal(a1-3)Gal(b1-4)Glc = molecular target: Gal(a1-3)Gal(b1-4)Glc
# Summary of the method: as §1
# Gal(b1-2)Gal = molecular target: Gal(b1-2)Gal
# Summary of the method: as §1
# [14] = molecular target: Gal(b1-3)Gal(b1-4)GlcNAc(b1-2)Man(a1-3)[Gal(b1-3)Gal(b1-4)GlcNAc(b1-2)Man(a1-6)]Man(b1-4)GlcNAc(b1-4)GlcNAc
# Summary of the method: as §1
# Gal(b1-3)GlcNAc(b1-2)Man = molecular target: Gal(b1-3)GlcNAc(b1-2)Man
# Summary of the method: as §1
# [15] = molecular target: Gal(b1-3)GlcNAc(b1-3)Gal(b1-4)GlcNAc(b1-6)[Gal(b1-3)GlcNAc(b1-3)]Gal(b1-4)Glc
# Summary of the method: as §1
# [16] = molecular target: Gal(b1-3)[Fuc(a1-4)]GlcNAc(b1-2)Man(a1-3)[Gal(b1-3)[Fuc(a1-4)]GlcNAc(b1-2)Man(a1-6)]Man(b1-4)GlcNAc(b1-4)[Fuc(a1-6)]GlcNAc
# Summary of the method: as §1
# [17] = molecular target: Gal(b1-3)[GlcNAc(b1-6)]GalNAc
# Summary of the method: as §1
# [18] = molecular target: Gal(b1-3)[Neu5Ac(b2-6)]GalNAc
# Summary of the method: as §1
# [19] = molecular target: Gal(b1-4)GlcNAc(b1-2)Man(a1-6)[GlcNAc(b1-2)Man(a1-3)]Man(b1-4)GlcNAc(b1-4)GlcNAc
# Summary of the method: as §1
# [20] = molecular target: Gal(b1-4)GlcNAc(b1-2)[Gal(b1-4)GlcNAc(b1-6)]Man(a1-6)[GlcNAc(b1-4)][Gal(b1-4)GlcNAc(b1-2)[Gal(b1-4)GlcNAc(b1-4)]Man(a1-3)]Man(b1-4)GlcNAc(b1-4)[Fuc(a1-6)]GlcNAc
# Summary of the method: as §1
# [21] = molecular target: Gal(b1-4)GlcNAc(b1-3)Gal(b1-4)GlcNAc(b1-3)Gal(b1-4)GlcNAc(b1-2)[Gal(b1-4)GlcNAc(b1-3)Gal(b1-4)GlcNAc(b1-3)Gal(b1-4)GlcNAc(b1-6)]Man(a1-6)[Gal(b1-4)GlcNAc(b1-3)Gal(b1-4)GlcNAc(b1-3)Gal(b1-4)GlcNAc(b1-2)Man(a1-3)]Man(b1-4)GlcNAc(b1-4)[Fuc(a1-6)]GlcNAc
# Summary of the method: as §1
# [22] = molecular target: Gal(b1-4)GlcNAc(b1-3)Gal(b1-4)GlcNAc(b1-3)Gal(b1-4)GlcNAc(b1-3)Gal(b1-4)GlcNAc(b1-3)Gal(b1-4)GlcNAc(b1-2)Man(a1-3)[Gal(b1-4)GlcNAc(b1-3)Gal(b1-4)GlcNAc(b1-3)Gal(b1-4)GlcNAc(b1-3)Gal(b1-4)GlcNAc(b1-3)Gal(b1-4)GlcNAc(b1-2)Man(a1-6)]Man(b1-4)GlcNAc(b1-4)[Fuc(a1-6)]GlcNAc
# Summary of the method: as §1
# Gal3S6S(b1-4)GlcNAc = molecular target: Gal3S6S(b1-4)GlcNAc
# Summary of the method: as §1
# Gal4S(b1-4)GlcNAc = molecular target: Gal4S(b1-4)GlcNAc
# Summary of the method: as §1
# Gal6S(b1-3)GlcNAc6S = molecular target: Gal6S(b1-3)GlcNAc6S
# Summary of the method: as §1
binder,measurement,setting,value
"HPA (Helix pomatia), Q575S3 (protein) MWAHLTGLLLICALSLSAAQRAQTGEIDCGSDSSWPKDPSDNPNRDNTREIVKHVTFSPQFCREPKVILSVTTLDAEHTKNLRYEARLKSVSPSGLSASCYSWHDGTIYRMKLSWLAVED",glycan array binding signal (z-score),[1],-0.229
same,glycan array binding signal (z-score),[2],-0.186
same,glycan array binding signal (z-score),[3],-0.229
same,glycan array binding signal (z-score),[4],-0.264
same,glycan array binding signal (z-score),[5],-0.221
same,glycan array binding signal (z-score),[6],4.9
same,glycan array binding signal (z-score),[7],4.46
same,glycan array binding signal (z-score),[8],4.44
same,glycan array binding signal (z-score),[9],4.28
same,glycan array binding signal (z-score),[10],2.54
same,glycan array binding signal (z-score),[11],5.52
same,glycan array binding signal (z-score),[12],-0.271
same,glycan array binding signal (z-score),[13],-0.251
same,glycan array binding signal (z-score),Gal(a1-3)Gal(b1-4)Glc,-0.261
same,glycan array binding signal (z-score),Gal(b1-2)Gal,-0.259
same,glycan array binding signal (z-score),[14],-0.266
same,glycan array binding signal (z-score),Gal(b1-3)GlcNAc(b1-2)Man,0.558
same,glycan array binding signal (z-score),[15],-0.246
same,glycan array binding signal (z-score),[16],-0.227
same,glycan array binding signal (z-score),[17],-0.265
same,glycan array binding signal (z-score),[18],-0.268
same,glycan array binding signal (z-score),[19],-0.239
same,glycan array binding signal (z-score),[20],-0.252
same,glycan array binding signal (z-score),[21],-0.25
same,glycan array binding signal (z-score),[22],-0.253
same,glycan array binding signal (z-score),Gal3S6S(b1-4)GlcNAc,-0.266
same,glycan array binding signal (z-score),Gal4S(b1-4)GlcNAc,-0.267
same,glycan array binding signal (z-score),Gal6S(b1-3)GlcNAc6S,-0.242
